The values below come from PubChem BioAssay AID651813 (National Center for Advancing Translational Sciences (NCATS), 2012).

“And” between values parts separate entries of the source, which are not always exact repeats. Identical values can stand only once. The whole screen tested about 2,100 compounds, of which about 1,100 (52%) were called active. Not shown: some 27% with an inconclusive outcome. The call rests on the fitted dose curve; in most records, active means well fitted inhibition curve with a large enough effect; inconclusive means small, poorly fitted or top-dose-only effect; inactive means no such curve, though single readings can be large or run the other way. The set was probably picked from earlier hits. Some of the results follow.
Potency means the concentration at half of the fitted maximal effect.

The target of the assay is DNA dC->dU-editing enzyme APOBEC-3G (Homo sapiens) (UniProt Q9HC16). The experiment in a line: qHTS for inhibitors of Vif-A3G interactions: Cherry picks counterscreen.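 Further: hits raise yellow fluorescence by blocking Vif-driven A3G-eYFP degradation; nearly all actives have a fitted effect of over 70% in size.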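 On max response: max response given as percent of control signal.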 As to conditions: HeLa A3G-eYFP + Vif (tagged APOBEC3G with the HIV-1 protein that degrades it), eYFP fluorescence, 24 h. From the text: The recent discovery and characterization of host restriction factors, which provide a potent defense to invading retroviruses, has provided new targets for antiviral drug development. APOBEC3G (A3G) and APOBEC3F (A3F) are potent cytidine deaminases that block HIV-1 replication; HIV-1 expresses the Vif protein, which counteracts A3G and A3F by binding to them and inducing their proteasomal degradation. The Vif-A3G and Vif-A3F interactions provide two potential targets for development of small molecules which can interfere with the ability of Vif to degrade A3G or A3F. […] To identify inhibitors that can interfere with Vif mediated degradation of A3G and A3F, we have developed Hela cell lines that stably express A3G or A3F tagged with eYFP at the C-terminal end (A3G-eYFP or A3F-eYFP, respectively) and Vif. In the absence of an inhibitor, Vif induces degradation of A3G-eYFP and A3F-eYFP, and the cells are not fluorescent. In the presence of an inhibitor, it is expected that Vif will be unable to degrade A3G-eYFP and/or A3F-eYFP, resulting in an increase in yellow fluorescence. In this counterscreen assay, Vif A3G was screened against the cherry picks ordered from the MLSMR. NIH Chemical Genomics Center [NCGC] NIH Molecular Libraries Probe Centers Network [MLPCN] MLPCN Grant: MH093245 Assay Submitter (PI): Vinay Pathak, National Cancer Institute
Sequence of DNA dC->dU-editing enzyme APOBEC-3G (Homo sapiens) (Q9HC16 whole entry, looked up): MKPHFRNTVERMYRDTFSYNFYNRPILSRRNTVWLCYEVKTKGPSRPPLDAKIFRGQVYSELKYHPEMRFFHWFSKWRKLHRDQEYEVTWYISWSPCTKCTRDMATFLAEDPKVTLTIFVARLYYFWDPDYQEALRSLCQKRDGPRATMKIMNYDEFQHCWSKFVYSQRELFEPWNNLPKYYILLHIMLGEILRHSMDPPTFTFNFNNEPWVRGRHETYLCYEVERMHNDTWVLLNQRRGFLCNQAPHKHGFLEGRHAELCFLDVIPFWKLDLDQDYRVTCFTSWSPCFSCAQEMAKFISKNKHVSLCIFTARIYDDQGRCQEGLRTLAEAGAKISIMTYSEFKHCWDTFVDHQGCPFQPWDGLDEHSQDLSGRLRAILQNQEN
A3G-Vif cells were harvested from T225 flask and resuspended in phenol free OPTI-MEM medium with 5% FBS. Then 5 uL of 140,000 cells/mL resuspended cells was dispensed into each well of low base Aurora COC 1,536-well plates (black walled, clear bottom) using a Multidrop Combi dispenser. After overnight culture at 37 deg C with 5% CO2, a total of 23 nL of compounds at 5 selected concentrations from the NPC or positive control (2 mM stock of MG132) in DMSO was transferred to each well of the assay plate using a pintool (Kalypsys, San Diego, CA), and the plates were further incubated at 37 deg C with 5% CO2 for 24 hours. After that, the plates were measured on Acumen Explorer (TTP Lab Tech). The fluorescence was detected by 488 nm/Ex and […].
On the technique in general: Quantitative high-throughput screening tests each substance at several concentrations.
Regarding `Cc1cc(C)nc(NC(=S)Nc2cccc(Cl)c2Cl)c1`, the max response was 1.24% (inactive).
Regarding `NC(=O)c1ccc(Cn2c(C(=O)c3cc(Cl)c(N)c(Cl)c3)c3ccccc3[n+]2[O-])cc1`, the Potency was 11.2 µM (active).
On the same count and under the same terms, the same measure for `CCN(CC)c1ccc(/C=C/c2ccccn2)cc1`: 16.4 µM (active); for `CC(=O)Nc1ccc(C2=CC(=O)C[C@H](c3ccc(Cl)cc3)C2)cc1`: 18.4 µM (active).
For the compound `O=S(=O)([N-]c1nc2ccccc2nc1-[n+]1ccc(-c2ccncc2)cc1)c1ccccc1`, the max response is 5.45% (inactive).
Same read-out and setting: in the case of `COc1ccc2c(c1)/C(=C\c1cccc(/C=C3/C(=O)Nc4ccc(OC)cc43)n1)C(=O)N2` it was -72.2% (inactive).
As to `COc1ccc2c(c1)c(/C=C/c1cc[n+](C)cc1)cn2C`, the Potency is 2.23 µM (active).
Still for that read-out and setting: the same measure for `COCCCN(C(C)=O)c1nc(-c2ccc(OC)cc2)cs1`: 14 µM (active).
Consider `CC[n+]1c(/C=C/Nc2ccccc2)oc2ccccc21`, for which the Potency was 9.2 µM (active).
Same read-out and setting: the same measure for `CCN(CC)S(=O)(=O)c1cc([N+](=O)[O-])ccc1N=Nc1c(O)[nH]c2ccccc12`: 23.1 µM (active); for `CN(C)c1ccc(C2C=C(c3ccc(Cl)cc3OC(F)F)Nc3ncnn32)cc1` (stereo unspecified): 15.8 µM (active); for `CN(C)/C=N/C1=C(C#N)C(c2cccs2)c2ccc3ccccc3c2O1` (stereo unspecified): 2.8 µM (active).
Turning to `CCN(CC)c1ccc(/C=C/C2=C3C=CC=CC3NC=C2)cc1` (stereo unspecified), the Potency is 20.6 µM (active).
With `Cc1ccc(C(=O)O)cc1Nc1nc2ccccc2n2nnnc12`, the max response is -28% (inactive).
Regarding `N#Cc1ccc(-c2ccco2)nc1SCc1ccccc1`, the max response is -26% (inactive).
For the compound `O=C(c1ccccc1)C1C(=O)c2ccccc2C1=O`, the max response was -3.97% (inactive).
For `CC1C/C(=C/c2cccs2)C(=O)/C(=C/c2cccs2)C1` (stereo unspecified), the max response is 14.5% (inactive).
As for `O=[N+]([O-])c1ccc(N/N=C/c2c[nH]c3ccccc23)c(S(=O)(=O)Nc2ccc(Cl)cc2)c1`, the Potency was 23.1 µM (active).
Consider `COc1cc(N2CCCC2)c(OC)cc1/C=C(/C#N)c1ccc(Br)cc1`, for which the Potency was 1.64 µM (active).
On to `Cc1ccc(/C=C2/CNC/C(=C/c3ccc(C)cc3)C2=O)cc1`, for which the Potency was 5.59 µM (active).
For `CCS(=O)(=O)N1N=C(c2ccc(C)cc2)CC1c1cc2ccc(OC)cc2nc1Cl` (stereo unspecified), the max response is -6.38% (inactive).
Turning to `O=[N+]([O-])c1ccc(C2=NN(c3ccccc3)C(c3ccco3)C2)cc1` (stereo unspecified), the Potency was 0.498 µM (active).
As for `CCn1c(CNC(=O)c2cc(OC)c(OC)c(OC)c2)cc2cc(C)ccc21`, the max response was -10.2% (inactive).
As to `Cn1cc(C2=C(c3ccc(Cl)cc3Cl)C(=O)NC2=O)c2ccccc21`, the Potency was 2.06 µM (active) and 8.2 µM (active).
On the same count and under the same terms, in the case of `CN(NC(=O)c1ccccc1)c1nc2ccccc2nc1C(F)(F)F` it was 3.53 µM (active); in that of `N#CC1=C2SCC(O)(c3ccccc3)N2C(=O)CC1c1ccccc1` (stereo unspecified), 5.59 µM (active); in that of `COc1ccccc1-c1cc(NC=O)c2ncc(-c3ccc(S(C)(=O)=O)cc3)n2c1`, 17.7 µM (active).
Turning to `N#C/C(=C\c1ccc(N2CCCCC2)o1)C(N)=O`, the Potency is 15.8 µM (active).
Consider `CCOCCC(=O)Nc1ccc2c(c1)c(=O)n(C)n2C/C=C/c1ccccc1`, for which the Potency is 11.2 µM (active).
For the compound `O=C(N/N=C/c1ccc2c(c1)OCO2)c1cc(-c2ccco2)nc2ccccc12`, the Potency was 9.94 µM (active).
`Cc1ccc(-c2nc(C=Nc3ccc(O)cc3)c(O)o2)cc1`: the max response was -18.6% (inactive).
As for `COC(=O)CCC(=O)NC(=S)Nc1sc(C)c(C)c1C(N)=O`, the Potency was 0.886 µM (active).
On the same count and under the same terms, the same measure for `Cc1cc(C)c2cc3c(N)c(C(=O)Nc4c(C)[nH]c(=O)[nH]c4=O)sc3nc2c1`: 11.6 µM (active).
As to `O=C(N/N=C/c1ccco1)c1cc(-c2ccncc2)nc2ccccc12`, the Potency is 11.2 µM (active).
The same measure, in the same setting: the same measure for `CCN(CC)c1nc(C=Cc2ccc(N(C)C)cc2)c2nccnc2n1`: 0.651 µM (active).
Take `CCOc1ccc(CCNC(=O)c2ccc(Cn3c(=O)c4cccn4c4cccnc43)cc2)cc1`: the max response is -3.64% (inactive).
As to `CCN(CC)c1ccc(/C=N/NC(=O)c2ccco2)cc1`, the Potency is 8.86 µM (active).
On the same count and under the same terms, in the case of `Cc1[nH]c2ccccc2c1/C=C/c1cc[n+](C)cc1` it was 0.994 µM (active).
Same read-out and setting: the same measure for `O=C(/C=C/c1ccc([N+](=O)[O-])o1)NNC(=O)c1ccc(F)cc1`: 7.9 µM (active); for `COc1ccc(/C=N/NC(=O)c2[nH]nc3c2CCc2ccccc2-3)cc1OC`: 3.96 µM (active).
Still for that read-out and setting: the same measure for `CCN(CC)c1cc(C)c(/C=C/c2ccnc3ccccc23)cc1C`: 16.4 µM (active); for `COc1cccc2sc(Nc3nc(-c4cc5ccccc5oc4=O)cs3)nc12`: 3.96 µM (active).
Regarding `COc1ccc(NC(=O)/C(C#N)=C/C=C/c2ccco2)cc1`, the Potency was 11.2 µM (active).
Regarding `Cc1cc(C)cc(NC(=S)NC(=O)C2CC2)c1`, the max response is -14.6% (inactive).
As to `CCOc1ccccc1C(=O)Nc1c(C(=O)Nc2ccc(F)cc2)oc2ccccc12`, the Potency is 2.06 µM (active).
The same measure, in the same setting: in the case of `Cc1cc(NC(=O)CSc2nc3c(C)cccc3cc2C#N)no1` it was 4.11 µM (active).
